The whole screen tested about 5,500 compounds, of which about 2,000 (36%) were called active. Another 18% or so got no clear call; they are omitted. No stated cut-off is given here; in the data, active means normalized growth mostly below about 0.91 (no sharp cut-off); inconclusive means no clear call, values can overlap the other calls; inactive means mostly above about 0.92. The list shows a part of the results.
Assay: chemical genetic growth profiling, strain panel (AID 1159580);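 further: tested at 20 µM; growth read once vehicle control cultures reached saturation at 30 °C; 1 = growth at the plate median or of vehicle wells; lower values mean less growth of the strain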
Conditions: growth OD

Measured: normalized growth

CSc1nc(N)nc(C(C)(C)C)n1
inactive: S. cerevisiae deletion strains, locus YAL013W, strain DEP1, active compounds read low 1.01 | S. cerevisiae deletion strains, locus YBR229C, strain ROT2, active compounds read low 1 | S. cerevisiae deletion strains, locus YCL061C, strain MRC1, active compounds read low 0.993 | S. cerevisiae deletion strains, locus YDL101C, strain DUN1, active compounds read low 0.976 | S. cerevisiae deletion strains, locus YDL134C, strain PPH21, active compounds read low 1.01 | S. cerevisiae deletion strains, locus YDR150W, strain NUM1, active compounds read low 0.978 | S. cerevisiae deletion strains, locus YEL061C, strain CIN8, active compounds read low 1.02 | S. cerevisiae deletion strains, locus YGR078C, strain PAC10, active compounds read low 1.01 | S. cerevisiae deletion strains, locus YHR030C, strain SLT2, active compounds read low 0.974 | S. cerevisiae deletion strains, locus YHR087W, strain rtc3, active compounds read low 1 | S. cerevisiae deletion strains, locus YJL187C, strain SWE1, active compounds read low 1.02 | S. cerevisiae deletion strains, locus YJR043C, strain POL32, active compounds read low 1.01 | S. cerevisiae deletion strains, locus YJR075W, strain HOC1, active compounds read low 0.978 | S. cerevisiae deletion strains, locus YLR039C, strain RIC1, active compounds read low 1.01 | S. cerevisiae deletion strains, locus YLR058C, strain SHM2 (second series), active compounds read low 1.02 | S. cerevisiae deletion strains, locus YLR085C, strain ARP6, active compounds read low 1.03 | S. cerevisiae deletion strains, locus YLR262C, strain YPT6, active compounds read low 1.01 | S. cerevisiae deletion strains, locus YML094W, strain GIM5, active compounds read low 0.981 | S. cerevisiae deletion strains, locus YMR219W, strain ESC1, active compounds read low 1.02 | S. cerevisiae deletion strains, locus YMR263W, strain SAP30, active compounds read low 0.991 | S. cerevisiae deletion strains, locus YNL128W, strain TEP1, active compounds read low 1.02 | S. cerevisiae deletion strains, locus YNL153C, strain GIM3, active compounds read low 0.982 | S. cerevisiae deletion strains, locus YNL298W, strain CLA4 (second series), active compounds read low 1.03 | S. cerevisiae deletion strains, locus YNL322C, strain KRE1, active compounds read low 1 | S. cerevisiae deletion strains, locus YNR030W, strain Alg12, active compounds read low 1 | S. cerevisiae deletion strains, locus YOL006C, strain TOP1, active compounds read low 0.968 | S. cerevisiae deletion strains, locus YPL055C, strain LGE1, active compounds read low 0.989 | S. cerevisiae deletion strains, locus YPL241C, strain CIN2, active compounds read low 1.11 | S. cerevisiae deletion strains, locus YPR135W, strain CTF4, active compounds read low 0.951 | S. cerevisiae strains, strain wild type, active compounds read low 1.02
